According to PubChem BioAssay (NCI):
This is part of a sample that, as a whole, favours compounds with a hit. Of some 83,000 tested, about 20% had one in any assay.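 Each cell line was grown in a 96-well plate and treated with one concentration of compound for 48 hours. Values below 10 were considered active.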 Calls of active or inactive are those of the source.

Columns and labels:
Assay in all cases: NCI-60 one-dose screen, 48 h (100 = growth as untreated, 0 = no growth, -100 = all killed)
Settings in all cases: 10 µM unless noted
NCI-H23 lung = test system: NCI-H23 lung
NCI-H226 lung = test system: NCI-H226 lung
NCI-H322M lung = test system: NCI-H322M lung
HOP-62 NSCLC = test system: HOP-62 NSCLC
NCI-H460 lung = test system: NCI-H460 lung
HOP-92 NSCLC = test system: HOP-92 NSCLC
NCI-H522 lung = test system: NCI-H522 lung
786-0 renal = test system: 786-0 renal
COLO 205 colon = test system: COLO 205 colon
DU-145 prostate = test system: DU-145 prostate
K-562 leukemia = test system: K-562 leukemia
MALME-3M melanoma = test system: MALME-3M melanoma
MDA-MB-231 breast = test system: MDA-MB-231 breast
RXF 393 renal = test system: RXF 393 renal
SF-268 CNS = test system: SF-268 CNS
SF-295 CNS = test system: SF-295 CNS
SF-539 CNS = test system: SF-539 CNS
UACC-257 melanoma = test system: UACC-257 melanoma
M14 melanoma = test system: M14 melanoma
A549/ATCC NSCLC = test system: A549/ATCC NSCLC

Measured: growth

O=C1C(=O)c2ccccc2C(O)=C1CCCc1ccc(C2CCCCC2)cc1
inactive: NCI-H23 lung 36.9% | NCI-H226 lung 47.1% | NCI-H322M lung 81.3% | HOP-62 NSCLC 44% | HOP-92 NSCLC 40.7% | NCI-H522 lung 54.7% | 786-0 renal 30.8% | COLO 205 colon 42.6% | DU-145 prostate 39.2% | K-562 leukemia 32.8% | MALME-3M melanoma 87.9% | MDA-MB-231 breast 52.1% | RXF 393 renal 67.2% | SF-268 CNS 38.1% | SF-295 CNS 39.7% | SF-539 CNS 29.2% | UACC-257 melanoma 34.9% | M14 melanoma 56.3%
active: NCI-H460 lung 7.15%

O=[N+]([O-])c1cc(S(=O)(=O)c2ccc(F)c([N+](=O)[O-])c2)ccc1F
inactive: NCI-H23 lung 103% | NCI-H226 lung 109% | NCI-H322M lung 110% | HOP-62 NSCLC 121% | NCI-H460 lung 99.3% | HOP-92 NSCLC 88.6% | NCI-H522 lung 89% | A549/ATCC NSCLC 102% | 786-0 renal 100% | DU-145 prostate 98.1% | K-562 leukemia 40.4% | MALME-3M melanoma 132% | MDA-MB-231 breast 103% | RXF 393 renal 82.9% | SF-268 CNS 108% | SF-295 CNS 111% | SF-539 CNS 109% | UACC-257 melanoma 75.4% | M14 melanoma 81.7%

O=C(c1ccccc1)C(CN1CCOCC1)c1ccccc1 (stereo unspecified)
inactive: NCI-H23 lung 65.3% | NCI-H226 lung 40.1% | NCI-H322M lung 84.7% | HOP-62 NSCLC 81% | NCI-H460 lung 79.4% | HOP-92 NSCLC 40.5% | A549/ATCC NSCLC 95.3% | 786-0 renal 31% | DU-145 prostate 28.9% | MDA-MB-231 breast 33.2% | RXF 393 renal 25.9% | SF-268 CNS 27% | SF-539 CNS 37.3% | UACC-257 melanoma 51.5% | M14 melanoma 27.8%
active: NCI-H522 lung -51.3% | K-562 leukemia 7.04% | MALME-3M melanoma -3.82%

C=C1CC[C@@H](C(=O)OC)Cc2nc(C)ccc21
inactive: NCI-H23 lung 97% | NCI-H226 lung 103% | NCI-H322M lung 109% | HOP-62 NSCLC 106% | NCI-H460 lung 106% | HOP-92 NSCLC 106% | NCI-H522 lung 86.4% | 786-0 renal 101% | COLO 205 colon 117% | DU-145 prostate 119% | K-562 leukemia 101% | MALME-3M melanoma 105% | MDA-MB-231 breast 108% | RXF 393 renal 118% | SF-268 CNS 109% | SF-295 CNS 98.4% | SF-539 CNS 99.3% | UACC-257 melanoma 94.4% | M14 melanoma 105%

CC(C)(C)c1cc(-n2c(-c3ccc(Cl)cc3)nc3cc(C(=O)Nc4ccc(Cl)cc4)ccc32)n[nH]1
active: SF-295 CNS -2.36%
inactive: NCI-H23 lung 32.8% | NCI-H226 lung 73.9% | NCI-H322M lung 82% | HOP-62 NSCLC 83.6% | NCI-H460 lung 39.6% | HOP-92 NSCLC 38.1% | NCI-H522 lung 56.9% | 786-0 renal 67.4% | COLO 205 colon 51.8% | DU-145 prostate 79.8% | K-562 leukemia 41.2% | MALME-3M melanoma 75.4% | MDA-MB-231 breast 79.8% | RXF 393 renal 65.7% | SF-268 CNS 69.7% | SF-539 CNS 82.9% | UACC-257 melanoma 81.1% | M14 melanoma 62.7%

COc1ccc(-c2cc(-c3cccs3)n(N=O)c(=O)c2C#N)cc1
inactive: NCI-H23 lung 89.1% | NCI-H226 lung 99.8% | NCI-H322M lung 106% | HOP-62 NSCLC 93.8% | NCI-H460 lung 102% | HOP-92 NSCLC 63.8% | NCI-H522 lung 93% | A549/ATCC NSCLC 100% | 786-0 renal 93.5% | DU-145 prostate 119% | K-562 leukemia 34.3% | MALME-3M melanoma 127% | MDA-MB-231 breast 100% | RXF 393 renal 96.3% | SF-268 CNS 110% | SF-295 CNS 102% | SF-539 CNS 96.5% | UACC-257 melanoma 101% | M14 melanoma 116%

Cn1cc(-c2csc(-c3cn(CCCN4CCCCC4)c4ccccc34)n2)c2cccnc21
inactive: NCI-H23 lung 84% | NCI-H226 lung 52.7% | NCI-H322M lung 82.7% | HOP-92 NSCLC 57.8% | NCI-H522 lung 95.2% | SF-295 CNS 32%
active: HOP-62 NSCLC -84% | NCI-H460 lung -58.7% | A549/ATCC NSCLC -14.4% | 786-0 renal -87.1% | DU-145 prostate -52.5% | K-562 leukemia -70% | MALME-3M melanoma -78.6% | MDA-MB-231 breast -81.4% | RXF 393 renal -78.6% | SF-268 CNS -25.6% | SF-539 CNS -88.6% | UACC-257 melanoma -80.3% | M14 melanoma -80.9%

COC(=O)[C@]12CC[C@@H](C(C)=O)[C@@H]1[C@H]1CC[C@@H]3[C@@]4(C)C/C(=C/c5cccnc5)C(=O)C(C)(C)[C@@H]4CC[C@@]3(C)[C@]1(C)CC2
inactive: NCI-H23 lung 53.2% | NCI-H226 lung 48.1% | NCI-H322M lung 93.9% | HOP-62 NSCLC 103% | NCI-H460 lung 70.9% | HOP-92 NSCLC 66.7% | NCI-H522 lung 47.5% | 786-0 renal 84.9% | COLO 205 colon 82.5% | DU-145 prostate 68.8% | K-562 leukemia 18.3% | MALME-3M melanoma 29.9% | MDA-MB-231 breast 76.6% | RXF 393 renal 30.9% | SF-268 CNS 68.6% | SF-295 CNS 75.3% | SF-539 CNS 81% | UACC-257 melanoma 58.1% | M14 melanoma 56.7%
